Measured values taken from PubChem BioAssay.
A number with no mark means an inactive call. How the calls were made is not given here. For part of these data: Potency and affinity values are given separately.

system: not listed separately; assay: blockers of DNA damage checkpoint Chk1 activation – imaging, HeLa, hydroxyurea, phospho-Chk1 antibody, percent positive cells, primary screen (AID 1186); settings: hydroxyurea-induced phospho-Chk1 immunofluorescence imaging, higher = more signal

Row | Compound | z-score
1 | COC(=O)[C@@]1(Cc2ccc(F)cc2)[C@H]2c3cc(C(=O)N(C)C)[nH]c3C[C@H]2CN1C(=O)c1ccccc1 | 1.11
2 | C=C(CC1(CNP(=O)(c2ccccc2)c2ccccc2)CC1)c1ccccc1 | -0.462
3 | COc1cc2c(cc1O)C=[N+](C)CC2 | -0.663
4 | CN1CCC(c2ccc(CO)cc2)=CC1C1CC1 (configuration not stated) | 0.738
5 | COc1cc2c(cc1O)C(C)N(C)CC2 (configuration not stated) | -0.0732
6 | OCc1ccc(C2=CC(C3CC3)N(Cc3sc4ccccc4c3Cl)CC2)cc1 (configuration not stated) | -0.6
7 | CCCc1cc2c(n1Cc1ccco1)C(C)C1CN(C(=O)c3ccccc3)C(C)(C(=O)OC)C21 (configuration not stated) | 0.586

system: not listed separately; assay: blockers of DNA damage checkpoint Chk1 activation – imaging, HeLa, hydroxyurea, phospho-Chk1 nuclear intensity, primary screen (AID 1187); settings: hydroxyurea-induced phospho-Chk1 immunofluorescence imaging, higher = more signal

Row | Compound | z-score
8 | COC(=O)[C@@]1(Cc2ccc(F)cc2)[C@H]2c3cc(C(=O)N(C)C)[nH]c3C[C@H]2CN1C(=O)c1ccccc1 | 0.831
9 | C=C(CC1(CNP(=O)(c2ccccc2)c2ccccc2)CC1)c1ccccc1 | -0.427
10 | COc1cc2c(cc1O)C=[N+](C)CC2 | -0.875
11 | CN1CCC(c2ccc(CO)cc2)=CC1C1CC1 (configuration not stated) | 0.657
12 | COc1cc2c(cc1O)C(C)N(C)CC2 (configuration not stated) | 0.363
13 | OCc1ccc(C2=CC(C3CC3)N(Cc3sc4ccccc4c3Cl)CC2)cc1 (configuration not stated) | -0.744
14 | CCCc1cc2c(n1Cc1ccco1)C(C)C1CN(C(=O)c3ccccc3)C(C)(C(=O)OC)C21 (configuration not stated) | 0.875

target: Adenosylmethionine-8-amino-7-oxononanoate aminotransferase (Mycobacterium tuberculosis (strain ATCC 25618 / H37Rv)) (UniProt P9WQ81); assay: inhibition of purified M. tuberculosis BioA – biochemical, plate reader, cherry-pick samples, dose response (AID 651683); settings: purified M. tuberculosis BioA enzyme; series mostly up to 10 µM; activity change, negative = inhibition: at the top concentration
Sequence (P9WQ81 whole entry, looked up): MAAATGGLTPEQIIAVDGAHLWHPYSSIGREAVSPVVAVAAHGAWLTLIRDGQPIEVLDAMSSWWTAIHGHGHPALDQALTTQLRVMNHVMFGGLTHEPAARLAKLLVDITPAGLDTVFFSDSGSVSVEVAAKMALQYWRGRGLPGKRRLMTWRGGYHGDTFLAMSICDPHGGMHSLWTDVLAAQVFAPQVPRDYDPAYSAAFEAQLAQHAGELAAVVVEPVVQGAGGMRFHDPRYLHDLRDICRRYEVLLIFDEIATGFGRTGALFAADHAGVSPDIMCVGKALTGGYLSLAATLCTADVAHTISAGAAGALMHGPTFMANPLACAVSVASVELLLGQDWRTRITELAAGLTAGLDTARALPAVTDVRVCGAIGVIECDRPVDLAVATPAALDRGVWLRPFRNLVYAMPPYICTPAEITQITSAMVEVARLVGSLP

Row | Compound | activity change, negative = inhibition [%]
15 | O=C(c1ccncc1)N1CC[C@@H]2[C@@H](CO)Nc3ccc(Br)cc3[C@@H]21 | -7.33
16 | COc1ccccc1-c1cc(C(F)(F)F)nc(S(=O)(=O)CCCC(=O)O)n1 | -32.7
17 | Nc1cc(C(=O)O)ccc1Nc1ccccc1 | -36.3
18 | O=C(O)CSc1ncnc2scc(-c3ccc(Br)cc3)c12 | -38.2
19 | CC(Oc1cc2oc(=O)c3c(c2cc1Cl)CCC3)C(=O)NCc1cccnc1 (configuration not stated) | -31
20 | N#Cc1ccc(-c2ccc3c(c2)[C@@H]2[C@@H](CCN2C(=O)c2ccc(F)cc2)[C@@H](CO)N3)cc1 | -3.75
21 | Cc1ccc(NCc2nnc(SCC(=O)N3CCc4ccccc43)n2C)cc1 | -1.08
22 | Cc1c(OC(C)C(=O)NCC2CCC(C(=O)O)CC2)ccc2c1oc(=O)c1ccccc12 (configuration not stated) | -16.6
23 | CCOc1ccc(-n2c(SCC(N)=O)nc3c(c2=O)SCC3)cc1 | -35.2
24 | Cc1ccc(S(=O)(=O)N(C)C)cc1NC(=O)CSc1nncs1 | -28.6
25 | O=C(C[C@H]1C[C@H]2c3cc(NC(=O)c4cccnc4)ccc3O[C@H]2[C@H](CO)O1)NCc1ccccn1 | -34.9
26 | CN1c2ccc(-c3cccc(F)c3)cc2[C@@H]2[C@@H](CCN2C(=O)c2ccncc2)[C@H]1CO | -28.9
27 | O=C(CN1C(=O)/C(=C/c2cccc(Br)c2)SC1=S)Nc1cccnc1 | -51.7
